HT1080 IDH1KD tx: qHTS for induction of synthetic lethality in tumor cells producing 2HG: qHTS for the HT-1080-IDH1KD cell line; HT-1080 IDH1 knockdown viability, ATP luminescence, 48 h; Potency, µM (series often up to 46.1 µM), for inactives: at the top dose activity, negative = toxicity, usual class: cytotoxic; hit rate 2% among 360,000; AID 686971, 2013;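 also: 0% = DMSO wells and -100% = cell-free medium wells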
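Luminescent ATP read-out (CellTiter-Glo, 10 min at room temperature) after 48 h compound exposure at 37 °C gave viability of IDH1-knockdown HT-1080 cells. Activity was normalised to DMSO and cell-free wells, then fitted as concentration-response curves.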
KB-V1 MDR tox: qHTS assay for MDR1-selective chemotherapeutics: Primary screen using the drug-selected MDR subline cells KB-V1; KB-V1 MDR cells viability, CellTiter-Glo, 72 h; Potency, µM (top dose mostly 46.1 µM), usual class: cytotoxic; hit rate 3.4% among 400,000; AID 1347076, 2019; also: nearly all actives have a fitted effect of over 60% in size
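qHTS viability screen in drug-selected KB-V1 MDR cells: 72 h compound treatment at 37 degrees C, ATP luminescence end point.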
KB-3-1 cytotox: qHTS assay for MDR1-selective chemotherapeutics: Primary screen using the parental adenocarcinoma cell KB-3-1 | KB-3-1 viability, CellTiter-Glo ATP luminescence, 72 h | Potency, µM (titrated, usually from 46.1 µM), actives largely listed as cytotoxic | hit rate 1.4% among 400,000 | AID 1347075, 2019; also: nearly all actives have a fitted effect of over 60% in size
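Cytotoxicity in the drug-sensitive parental line KB-3-1 was scored as loss of CellTiter-Glo luminescence following 72 h incubation with compound. Values come from curve fitting of normalized concentration-response data.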
HT1080-NT tox: qHTS for induction of synthetic lethality in tumor cells producing 2HG: qHTS for the HT-1080-NT fibrosarcoma cell line | hit rate 1.6% among 360,000 | AID 686970, 2013 | Potency, µM (top dose mostly 46.1 µM), for the others: top-dose activity, negative = less viability, usual class: cytotoxic | HT-1080-NT fibrosarcoma viability, CellTiter-Glo ATP luminescence, 48 h;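 also: NT is the 2HG producing partner of a matched IDH1 knockdown line; 0% = DMSO-treated cells and -100% = media-only wells without cells; nearly all actives have a fitted effect of over 55% in size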
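750 cells/well, RPMI + 5% FBS; 2 h settle, compound pin-transfer, 48 h at 37 degrees C. CellTiter-Glo 10 min RT, luminescence. Normalized to DMSO and media-only wells.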
Starred values were filed as active, the others as inactive; i = inactive; ? = inconclusive; . = not tested or not shown; [ ] = another dose, or the depositor's remark. The list is not random: actives were taken first. Their share in the collection is about 5.7%. Calls follow the shape of the dose curve; as a rule, active = well fitted curve in the direction sought with a large enough effect; inconclusive = small, poorly fitted or top-dose-only effect, or another doubt; inactive = no such curve, though single readings can be large; an effect the other way counts as inactive or inconclusive. Unless noted, % is scaled to controls: 0 for no effect and ±100 for the full control effect; potency is read from the fitted curve at half-maximal effect.

SMILES | HT1080 IDH1KD tx | KB-V1 MDR tox | KB-3-1 cytotox | HT1080-NT tox
Cc1nnc(SCC(=O)Nc2nc(-c3ccccc3)cs2)n1N | -10.2% | i | i | -1.4%[9.24 µM]
CC1CCCN(S(=O)(=O)c2ccc(S(=O)(=O)NC(C)c3cccs3)cc2)C1 (stereo unspecified) | -1.3% | 16.4µM* | i | -17.5%
Cc1ccc(S(=O)(=O)NCC2CCC(C(=O)NCCc3ccccc3)CC2)cc1 (stereo unspecified) | . | i | i | .
Cc1nnn(-c2nonc2N)c1C(=O)N/N=C/c1ccccc1O | 8.2µM* | ? | ? | 6.51µM*
C/C(CC1CC2=C(CC1(C)C)C(C)(C)CCC2)=N\NC(N)=S (stereo unspecified) | 5.62µM* | ? | i | ?
CSc1ccc(CNC(=O)Cn2nc(N3CCN(c4ccccc4)CC3)ccc2=O)cc1 | . | i | i | .
Cc1ccc(CNC(=O)c2cnn3c(C)c(Cc4c(F)cccc4Cl)c(C)nc23)cc1 | . | i | i | .
Cc1ccccc1-n1c(=O)c2c3c(sc2n2cnnc12)CCCC3 | . | i | i | .
COc1ccc(CCNC(=O)C(=O)NCc2ccccc2)cc1OC | 20.6µM* | ? | 20.6µM* | 16.4µM*
CCn1cc(CNC(=O)CCSc2nc(-c3ccco3)cc(C(F)(F)F)n2)cn1 | -16.0% | 4.61µM* | ? | -18.6%
CCCCNCCOCCOc1ccccc1-c1ccccc1 | -18.0% | 18.4µM* | i | -21.9%
Cn1c(SCc2ccc(Cl)cc2)nnc1-c1ccc(NC(=O)CCc2ccccc2)cc1 | . | i | i | .
COc1ccc(N2CCN(C(=O)CCc3ccc(S(=O)(=O)NC(C)(C)C)cc3)CC2)cc1 | -3.7% | 14.6µM* | ? | -8.7%
C=C(C(=O)c1ccccc1)C(C)C(=C)C(=O)c1ccccc1 | 5.8µM* | 3.26µM* | ? | 8.2µM*
CCSc1nnc(NC(=O)CSc2nccn2-c2cccc(C)c2)s1 | 2.9% | 16.4µM* | i | 3.4%
CC(=O)N1CCc2cc(Br)cc(S(=O)(=O)N3CCN(c4cccc(C)c4)C(C)C3)c21 (stereo unspecified) | . | i | i | .
CO/N=C/NC(=O)N1OC[C@@H]2COc3ccc4ccccc4c3[C@@H]21 | -1.6% | i | i | -4.1%
CCCn1nc(C(=O)Nc2ccc3c(c2)OCCO3)c2ccccc2c1=O | -2.8% | 16.4µM* | i | -8.0%
COc1cc(OC)cc(C(=O)Nc2ccc(NC(=O)c3ccco3)c(C)c2)c1 | 23.1µM* | ? | i | ?
Cc1[nH]n(-c2cccc3ccccc23)c(=O)c1/C=N/NC(=O)c1cccc([N+](=O)[O-])c1 | ? | 3.26µM* | ? | ?
CCc1ccc(NC(=O)CSC2=Nc3ccccc3C3=NC(CCC(=O)NCc4ccccc4OC)C(=O)N23)cc1 (stereo unspecified) | . | i | i | .
COc1ccc(C(=O)O/N=C(\N)Cc2ccc(Cl)c(Cl)c2)cc1OC | ? | ? | ? | 14.6µM*
COC(=O)c1sc(S(=O)(=O)N2CCN(c3ccccc3)CC2)c(C(=O)OC)c1C | -0.1% | 8.2µM* | i | -2.6%
Nc1nc2ccc(Cl)cc2cc1C(=O)NCCCN1CCOCC1 | 5.7% | i | i | 20.3%
Cn1cccc1Cc1nnc(SCC(=O)Nc2nccs2)n1CCc1ccccc1 | -14.0% | i | i | -16.1%
SMILES | HT1080 IDH1KD tx | KB-V1 MDR tox | KB-3-1 cytotox | HT1080-NT tox
COc1cc(C(=O)C(=O)N2CCN(c3ccccc3)CC2)cc(OC)c1OC | 7.31µM* | ? | 20.6µM* | ?
O=C(N/N=C/c1cccs1)c1cccc(S(=O)(=O)Nc2ccc(Cl)cc2)c1 | 16.4µM* | i | i | 11.6µM*
Cc1cc(C(=O)NNc2ccc(F)cc2F)no1 | 5.17µM* | i | i | 3.66µM*
Cc1ccc(NC(=O)C2CCCN(S(=O)(=O)c3ccc4c(c3)CCCC(=O)N4)C2)cc1Cl (stereo unspecified) | . | ? | i | .
Cc1ccc(N(CC(O)Cn2c3ccccc3c3ccccc32)S(C)(=O)=O)cc1 (stereo unspecified) | ? | i | ? | ?
COc1ccccc1NC(=O)CSc1nnc(Cc2cccn2C)n1CCc1ccccc1 | -5.2% | i | i | 11.9%[9.24 µM]
Cc1ccc(NC(=O)c2ccco2)cc1C | -2.1% | i | i | 4.6%
COc1cccc(N2C(N)=NC(N)=NC2(C)C)c1 | 2.31µM* | i | ? | 6.51µM*
Oc1ccc2ccccc2c1C=NNc1ccccn1 | ? | 0.517µM* | ? | ?
C/C(=N\Nc1nc2ccccc2[nH]1)c1ccc(Cl)s1 | ? | 20.6µM* | ? | ?
O=C(c1ccco1)N1CCN(c2nc(C(F)(F)F)nc3c2nnn3Cc2ccccc2)CC1 | ? | 2.31µM* | ? | ?
CC1(c2ccccc2)CC(C)(C)N(C(=O)c2ccccc2Cl)c2ccccc21 (stereo unspecified) | . | i | i | .
Cc1ccc(C(C)C)c(OCC(=O)Nn2c(=O)[nH]c3ccccc3c2=O)c1 | 1.5% | 20.6µM* | i | -5.9%
Cc1ccc(NC2=C(NCCO)C(=O)c3ccccc3C2=O)cc1 | ? | i | ? | ?
O=C(Cc1ccc(F)cc1)Nc1nc(-c2ccc(F)cc2)cs1 | 4.9% | i | i | 6.0%
COc1cccc(NC(=O)CN(C)C(=O)Cc2ccc3c(c2)CCC3)c1 | -6.6% | 14.6µM* | i | 3.2%
CCCCc1c(O)c2ccccc2n(CCCC)c1=O | -15.5% | i | i | -15.8%
CCOC(=O)CCN(Cc1cccs1)S(=O)(=O)c1ccc(Cl)cc1 | 2.9% | 14.6µM* | i | -0.8%
CCC1=Nc2cc(C(=O)N3CCC(C)CC3)ccc2Sc2ccc(C)cc21 | . | i | i | .
COc1cc(/C=C2\C=Cc3ccccc32)cc(OC)c1OC | . | i | i | .
CCOCCCn1c(=N)c(C(=O)NCc2cccnc2)cc2c(=O)n3cc(C)ccc3nc21 | . | i | i | .
OCC(O)C[n+]1cccc(Br)c1 (stereo unspecified) | . | i | ? | .
Cc1cc(C)c2cc(CN(Cc3ccco3)C(=O)NCc3ccccc3)c(=O)[nH]c2c1 | -19.4% | i | ? | -17.5%
COc1ccccc1C(=O)NNC1=C(C(=O)C(F)(F)F)CCC1 | 2.24µM* | i | i | 3.55µM*
CN(CC(=O)O)c1ccc(/C=C2\C=Cc3ccccc32)cc1 | . | i | i | .
CCCOc1cccc(C(=O)Nc2cc(-c3ccccc3)no2)c1 | . | i | i | .
Cc1[nH]c2ccc(C(=O)N3CCN(c4cccc(Cl)c4)CC3)cc2c1C | 7.31µM* | ? | ? | ?
O=C(CN1CCN(S(=O)(=O)N2CCCCC2)CC1)Nc1cc(Cl)cc(Cl)c1 | -14.9% | ? | i | -6.1%

Compound activity (PubChem)
